The nature of experiment [1]: NCI Yeast Anticancer Drug Screen. Data for the rad50 strain (AID 155).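 Also: 0% = growth of vehicle-only cultures of the same strain.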 Conditions: S. cerevisiae rad50 strain growth inhibition; at 50.0 µM; stronger effect = higher value. A digest of the protocol: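 Genetically altered yeast (DNA repair pathway); compound treatment; growth inhibition vs vehicle ctrl.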
Experiment [2] can be described thus: NCI Yeast Anticancer Drug Screen. Data for the mec2-1 strain (AID 157). Conditions: S. cerevisiae mec2-1 strain, at 50.0 µM, stronger effect = higher value. A digest of the protocol: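 Mutant yeast (mec2-1) grown with compound; growth inhibition relative to vehicle control reported.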
Experiment [3] is described as follows: NCI Yeast Anticancer Drug Screen. Data for the sgs1 mgt1 strain (AID 161).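 Also: 0% = growth of cultures given vehicle only.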 Conditions: S. cerevisiae sgs1 mgt1 strain, at 50.0 µM, stronger effect = higher value. In a few lines: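 Yeast cells carrying a defined DNA-repair defect were exposed to test compounds. Growth inhibition was measured relative to vehicle-treated controls.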
A short description of experiment [4]: NCI Yeast Anticancer Drug Screen. Data for the cln2 rad14 strain (AID 165).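 Also: 0% = growth equal to vehicle treated cultures.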 Conditions: S. cerevisiae cln2 rad14 strain, at 50.0 µM, stronger effect = higher value. In a few lines:
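Readout is yeast growth inhibition versus vehicle-treated controls, using a strain with cln2 and rad14 alterations exposed to compound.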

Experiment [5] in a line: NCI Yeast Anticancer Drug Screen. Data for the bub3 strain (AID 167). Conditions: S. cerevisiae bub3 mutant strain, at 50.0 µM, stronger effect = higher value. In a few lines:
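Yeast carrying a defined mutation is treated with each compound, and growth is compared with that of vehicle-exposed cells to give inhibition.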

A short description of experiment [6]: NCI Yeast Anticancer Drug Screen. Data for the mlh1 rad18 strain (AID 175). The note with it: S. cerevisiae mlh1 rad18 strain growth inhibition; at 50.0 µM; stronger effect = higher value. A digest of the protocol: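 Genetically defined yeast (DNA repair-deficient) exposed to compounds; growth inhibition determined relative to vehicle.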

The panel holds about 79,000 compounds, 15% with a hit somewhere; the sample as a whole holds those more often. A number with no mark means an inactive call. The source made the active and inactive calls. Rule as the data show it: active = growth inhibition above about 70%; inactive = the rest.

`Cc1ccc(N=NC2Sc3nc4ccccc4n3C2=O)cc1` (stereo unspecified): the growth inhibition is -7.1% in experiment [1]; 9.75% in experiment [2]; -0.7% in experiment [3]; -35.5% in experiment [4]; 16.3% in experiment [5]; 13.2% in experiment [6].
`CC(=O)Nc1cc(-c2ccccc2)cc(-c2ccccc2)c1`: the growth inhibition in experiment [1] was 11.6%; in experiment [2], 0.4%; in experiment [3] it was -2.55%; in experiment [4], 1.5%; in experiment [5], 10.7%; in experiment [6], 22.4%.
Regarding `Cc1cc(C)nc(NS(=O)(=O)c2ccc(NC(=O)c3ccncc3)cc2)n1`, the growth inhibition in experiment [1] is -7.75%; in experiment [2], -17.1%; in experiment [3] it was 3.05%; in experiment [4], 9.55%; in experiment [5] it was -8.25%; in experiment [6], -17.1%.
For `NC(=O)SCC(=O)Nc1ccc2ncccc2c1`, the growth inhibition in experiment [1] is -18.9%; in experiment [2], 4.7%; in experiment [3] it was -22.8%; in experiment [4], -27.2%; in experiment [5], -8.15%; in experiment [6], 2.8%.
Regarding `N#C/C=C/c1cccc(Cl)c1`, the growth inhibition in experiment [1] is 39.1%; in experiment [2], 7.9%; in experiment [3], 1.9%; in experiment [4], 14.3%; in experiment [5], 14.3%; in experiment [6] it was 16.9%.
Turning to `CC(=O)Nc1cc(F)c2c(c1F)Cc1cc(F)ccc1-2`, the growth inhibition in experiment [1] is 15.1%; in experiment [2], 21.9%; in experiment [3] it was 11.7%; in experiment [4], -63.4%; in experiment [5] it was 5.15%; in experiment [6], 7.95%.
Consider `N#CCc1nn(-c2ccccc2)c2ncn(N)c(=N)c12`, for which the growth inhibition in experiment [1] is -8.45%; in experiment [2], -14.8%; in experiment [3] it was -9.6%; in experiment [4], -22.2%; in experiment [5], 6.2%; in experiment [6] it was -12.2%.
As to `C[Si](C)(COC(N)=O)Cc1ccccc1`, the growth inhibition in experiment [1] is -28.1%; in experiment [2], -12.6%; in experiment [3], -15.5%; in experiment [4] it was -1.2%; in experiment [5], -10.6%; in experiment [6] it was -32%.
With `CC(C)CCCC(C)C1CCC2C3CCC4Cc5c(c6ccccc6n5C)CC4(C)C3CCC12C` (stereo unspecified), the growth inhibition in experiment [1] is -13.2%; in experiment [2] it was 35%; in experiment [3], -5.75%; in experiment [4], -27.8%; in experiment [5], -8.95%; in experiment [6], 21.9%.
As for `COC(=O)c1ccccc1C1CN=NC12Cc1ccc3c(c1C2=O)CCC3` (stereo unspecified), the growth inhibition in experiment [1] was -0.85%; in experiment [2] it was -3.55%; in experiment [3], 1.75%; in experiment [4] it was -7.3%; in experiment [5] it was 7.1%; in experiment [6], 16.7%.
`COc1c(C)c(OCC=C(C)C)cc(CO)c1CO`: the growth inhibition in experiment [1] was 11.8%; in experiment [2] it was -3.2%; in experiment [3], -13.9%; in experiment [4] it was -8.15%; in experiment [5], -0.95%; in experiment [6], -84.5%.
`CC(C)N(C(=S)[S-])C(C)C.CC(C)N(C(=S)[S-])C(C)C.[Zn]`: the growth inhibition in experiment [1] was 96.8% (active); in experiment [2] it was 96.8% (active); in experiment [3], 97.8% (active); in experiment [4], 24.1%; in experiment [5], 59.5%; in experiment [6], 97% (active).
On to `CC1(C)C(=O)N2c3ccccc3C3(CC(N4C(=O)c5ccccc5C4=O)C(=O)O3)C2N1C(=O)OCc1ccccc1` (stereo unspecified), for which the growth inhibition in experiment [1] is 26.1%; in experiment [2] it was 13.8%; in experiment [3] it was 9.35%; in experiment [4], 15.2%; in experiment [5] it was 14.1%; in experiment [6], -13.1%.
As for `C[n+]1c2ccccc2c(Oc2c3ccccc3[n+](C)c3ccccc23)c2ccccc21`, the growth inhibition in experiment [1] was 3.8%; in experiment [2], 11.2%; in experiment [3] it was 31.4%; in experiment [4] it was -15.3%; in experiment [5], -4.4%; in experiment [6] it was 0.1%.
With `CCCCOC(=O)OCCOCCOC(=O)OC(C)C(=O)OCCCC` (stereo unspecified), the growth inhibition in experiment [1] is -16.9%; in experiment [2] it was -22.4%; in experiment [3], -10.2%; in experiment [4], -21.3%; in experiment [5], 1.7%; in experiment [6], 10.8%.
Regarding `C[N+](C)(C)Cc1cc2ccccc2c2ccccc12`, the growth inhibition in experiment [1] is -23%; in experiment [2], -8.9%; in experiment [3], -18.8%; in experiment [4], -9.55%; in experiment [5] it was -8.35%; in experiment [6], 20.1%.
With `O=c1cc(O)nc2cn[nH]n12`, the growth inhibition in experiment [1] was 4.8%; in experiment [2], -22.4%; in experiment [3], 7.65%; in experiment [4] it was 13.4%; in experiment [5], -3.45%; in experiment [6] it was 1.6%.
Regarding `O=C1CCCCC(=O)Nc2ccc3nc4ccccc4c(c3c2)SCCCCCCCCSc2c3ccccc3nc3ccc(cc23)N1`, the growth inhibition in experiment [1] was -13.4%; in experiment [2], -9.65%; in experiment [3], 2.55%; in experiment [4], -6.05%; in experiment [5], -2.3%; in experiment [6] it was -4.2%.
In the case of `O=C1CC[C@@H](S(=O)(=O)c2ccccc2)[C@H](/C=C/c2ccccc2)O1`, the growth inhibition in experiment [1] was -5.5%; in experiment [2], 25.2%; in experiment [3], 37.6%; in experiment [4], 26.1%; in experiment [5], -7.4%; in experiment [6], -15.9%.
As to `OCC=C1CCCCCC1`, the growth inhibition in experiment [1] was 4.9%; in experiment [2] it was 6.8%; in experiment [3] it was 1.5%; in experiment [4], -4.25%; in experiment [5], 12.3%; in experiment [6], 2.95%.
Turning to `CCOC(=O)Nc1nc(-c2ccc(Br)cc2)cs1`, the growth inhibition in experiment [1] is -11.5%; in experiment [2], -5.4%; in experiment [3], -2.1%; in experiment [4], -37.6%; in experiment [5], 14.1%; in experiment [6], -17.9%.

Source of the values: PubChem BioAssay (NCI).
